Screening results deposited in PubChem by several laboratories.
Shown are actives, neighbours in structure and some others; about 1.7% of the full set was active somewhere.
HTR5A inv ag = inverse agonist of human HTR5A in OPRM1-OPRD1 counter-screen; P47898; HTR5A cell line, luminescence, inverse agonism; inhibition, % at 9.3 µM; 0.083% of 340,000 active; AID 504634; in the data active = inhibition mostly above about 23%, no sharp cut-off; inactive = mostly below about 18%;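 also: 0% = cells with DMSO and 100% = no-cell wells with DMSO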
Target sequence (P47898 whole entry, looked up): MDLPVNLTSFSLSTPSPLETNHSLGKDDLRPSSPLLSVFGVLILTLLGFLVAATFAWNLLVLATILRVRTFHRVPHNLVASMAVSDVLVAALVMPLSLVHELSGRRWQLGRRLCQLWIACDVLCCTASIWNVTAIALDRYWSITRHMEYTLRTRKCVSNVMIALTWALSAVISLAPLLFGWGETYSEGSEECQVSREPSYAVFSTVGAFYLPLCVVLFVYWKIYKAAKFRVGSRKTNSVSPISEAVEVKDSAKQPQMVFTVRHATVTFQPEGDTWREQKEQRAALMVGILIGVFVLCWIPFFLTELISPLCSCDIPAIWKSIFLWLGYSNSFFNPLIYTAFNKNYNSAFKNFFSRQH
OPRM1-OPRD1 ag = OPRM1-OPRD1 heterodimerization agonism; activation, % at 9.3 µM; AID 504326; 0.3% of 340,000 active; P35372+P41143; cells, luminescence; in the data active = activation above about 18%;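 also: 0% = vehicle-treated cells and 100% = reference agonist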
V-ATPase pH = regulators of yeast V-ATPase proton transport | S. cerevisiae, pHLuorin cytosolic pH fluorescence | response, % at 10 µM | 0.37% of 350,000 active | AID 504577; in the data active = response mostly above about 7.3%, no sharp cut-off; inactive = mostly below about 5.4%; also: actives read high
HTR5A ag = activates human HTR5A in OPRM1-OPRD1 agonist counter-screen; P47898; HTR5A agonist assay, luminescence, cell-based; activation, % at 9.3 µM; 0.61% of 340,000 active; in the data active = activation mostly above about 9.5%, no sharp cut-off; inactive = mostly below about 7.6%;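 also: 0% = cells with vehicle only and 100% = reference agonist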
beta cell repl = induces beta-cell replication in MIN6 cells; MIN6 cells proliferation, ATPlite luminescence, 48 h; cells starved in 0.2% serum; 100% = growth in 10% serum; proliferation, % at 10 µM; 0.29% of 330,000 active; AID 2380;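 active = compounds whose signal lies at least 3.5 SD above the mean of all wells on their plate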;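 also: 0% = DMSO-treated cells in low-serum medium and 100% = 10% serum control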
OPRM1-OPRD1 inv = inverse agonists of human mu-delta opioid receptor heterodimerization; 0.21% of 340,000 active; inhibition, % at 9.3 µM; AID 504357; cell-based MOR-DOR heterodimer luminescence, inverse agonism; in the data active = inhibition above about 22%, passing the limit was not always enough;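 also: 0% = cells with DMSO and 100% = wells without cells with DMSO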
* marks the source's active call; other numbers are inactive results; . = no result given.

SMILES	HTR5A inv ag	OPRM1-OPRD1 ag	V-ATPase pH	HTR5A ag	beta cell repl	OPRM1-OPRD1 inv
O=C(CBr)Nc1c2c(nn1-c1ccccc1)CSC2	-1	-1	11*	0	-5	5
Cc1ccccc1Nc1nnc(SCC(=O)N(C)C2CCS(=O)(=O)C2)s1 (stereo not drawn)	20	-3	16*	3	0	13
O=C(NCC12CC3CC(CC(C3)C1)C2)c1nn2cccnc2c1Cl	18	-1	29*	-1	-3	7
CCc1nnc(NS(=O)(=O)c2ccc(Nc3ccc([N+](=O)[O-])c4nonc34)cc2)s1	31*	-7	-1	-11	-1	36*
CS(=O)(=O)Nc1cccc(C2=NN(C(=O)CCC(=O)O)C(c3cccs3)C2)c1 (stereo not drawn)	2	-2	-2	-1	0	11
O=C1NC[C@@H](c2ccccc2)OC(=O)[C@@H](Cc2ccc(F)cc2)C/C=C\C[C@@H]1CC(=O)N(CCO)Cc1ccccc1	48*	-7	-1	-19	-5	37*
Cc1nc(C)c(C(=O)NNS(=O)(=O)c2ccccc2)s1	-28	-1	0	10*	-3	7
CC[C@]12c3[nH]c4cc(-c5ccco5)ccc4c3CCN1C(=O)[C@@H](CC(=O)NCc1ccco1)C[C@@H]2C(=O)N1CCN(C(=O)C2CC2)CC1	-15	-1	0	4.4*	.	6
Cc1ccc(C(=O)NN2C(=O)C3C4c5ccccc5C(c5ccccc54)C3C2=O)cc1 (stereo not drawn)	-43	0	-2	-2	-2	2
CCC1Nc2ncnc(N3CCOCC3)c2N(Cc2ccc(OC)cc2)C1=O (stereo not drawn)	-4	-3	0	3	-1	15
Nc1ccc(Cn2ccc3c4c(N)nc(N)nc4ccc32)cc1	-13	0	-7	3	.	0
CCCn1c(N)c(NCCN2CCOCC2)c(=O)[nH]c1=O	6	-3	2	-2	1	14
COc1ccc(N2CCN(CC(=O)Nc3c(C)cccc3C)CC2)cc1	.	.	-1	.	.	.
CC(=O)Nc1nnc(CCS(=O)(=O)c2ccc(C)cc2)s1	-7	-1	23*	11	0	7
COc1cccc(CC2(CO)CCCN(Cc3ccc(-c4ccco4)cc3)C2)c1 (stereo not drawn)	1	3	-1	-1	-4	-14
COc1ccc(Cl)cc1NC(=O)CN(C)CC(=O)NC(C)c1ccccc1 (stereo not drawn)	-5	-3	6	2	4	15
COc1ccc(Nc2nc(Nc3ccc(OC)cc3)nc(SC3=NCCS3)n2)cc1	-38	0	-2	9.8*	-4	-1
Cc1ccc(S(=O)(=O)N2CCOCC2)cc1NC(=O)CNc1ccccc1N1CCCC1=O	-1	-2	22*	0	1	12
c1ccc(CNc2nc(-c3ccccc3)nc3ccccc23)cc1	-19	3	1	5	-5	-16
Cc1ccc(NC(=O)NC(=O)CSc2nnc(-c3ccc(Cl)cc3Cl)n2N)c(C)c1	0	2	14*	-2	0	-9
Cc1cc(=O)oc2cc(OCC(=O)Nc3ccc(N4CCC(C)CC4)cc3)ccc12	-36	16	0	11*	-4	-83
Cc1cc(C)n2nc(NCc3cccc(Br)c3)nc2n1	-36	1	-1	12*	3	-3
CC(C)Cc1nnc(NC(=O)CSc2ncn[nH]2)s1	0	-3	-3	13*	-2	12
Cc1noc(C)c1C(=O)Nc1nnc(CC(C)C)s1	-8	-3	-1	3	4	17
O=C(Nc1nnc(SCc2ccccc2)s1)c1cccs1	6	0	-2	0	-2	-1
Cc1cc2c(ncn2C)c(NS(=O)(=O)c2ccc(F)cc2)c1C	4	0	-1	-2	1	-3
CCOc1ccc(CCNC(=O)COc2cc(=O)n(C)c3ccccc23)cc1OCC	11	-2	-3	2	0	14
Oc1ccc(C[C@H]2CNC(=S)N2CC2CCCN2C[C@H](Cc2ccc(O)cc2)N2C[C@H](Cc3ccc(O)cc3)N(CC3CCCCC3)C2=S)cc1 (stereo partly drawn)	-11	-1	1	3	.	4
O=C(COC(=O)c1ncc(Cl)c(Cl)c1Cl)NCCc1ccccc1	-5	3	0	2	6	-18
O=C(CCl)N(C/C=C/c1ccccc1)c1ccc2c(c1)OCCO2	-180	38*	-3	71*	-6	-174
